Laboratory results taken from the supplement of paper PMC8975748.
Structures can show the parent of a compound that is named as a salt.

test system: Saccharomyces cerevisiae BY4741 SeMeCo community; test: z-score of subpopulation abundance vs DMSO median, subpopulation auxotrophic for U; higher = larger share of this subpopulation than in DMSO controls; conditions: 10 µM; 24 h; SM minimal medium; subpopulation (auxotrophy): U
Protocol: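 Fluorescent four-plasmid SeMeCo (self-establishing metabolically cooperating S. cerevisiae BY4741 community; plasmids pH-mRuby2, pL-mWasabi, pU-eCFP, pM-TagRFP657) was grown 24 h in minimal SM medium with each Selleck FDA-approved drug at 10 µM in 384-well plates. Cells were fixed and imaged by high-content confocal microscopy. For each auxotrophic subpopulation (and the prototroph), a z-score gives the deviation from the DMSO vehicle-control population median.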

**Q.** For CCc1c(C)[nH]c2c1C(=O)C(CN1CCOCC1)CC2 (stereo not given) [Molindone hydrochloride], which “z-score of subpopulation abundance” value is on record?
**A.** -0.6

**Q.** CN[C@@H]1[C@@H](O[C@H]2O[C@H](CO)[C@@H](N)[C@H](O)[C@H]2O)OC2C[C@@H](N)[C@@H](O[C@H]3[C@H](O)[C@@H](O)[C@H](N)C[C@@H]3N)OC2[C@@H]1O (stereo not given in full) [Apramycin Sulfate] was tested. Which “z-score of subpopulation abundance” value did it give?
**A.** 0.87

**Q.** Which “z-score of subpopulation abundance” value does the source give for Nc1ccc(S(=O)(=O)Nc2nccs2)cc1 [Sulfathiazole] here?
**A.** 0.9

**Q.** For OC(Cn1cncn1)(Cn1cncn1)c1ccc(F)cc1F [Fluconazole], which “z-score of subpopulation abundance” value is on record?
**A.** -0.29

**Q.** How did the “z-score of subpopulation abundance” value turn out when C[N+](C)(C)CCO.[Cl-] [Choline Chloride] was run?
**A.** 0.8

**Q.** CCN(CC)CCOC(=O)c1ccc(N)cc1 [Procaine HCl] was tested. Which “z-score of subpopulation abundance” value did it give?
**A.** -0.15

**Q.** How did the “z-score of subpopulation abundance” value turn out when Cc1ccsc1/C=C/C1=NCCCN1C [Morantel tartrate] was run?
**A.** 0.23

**Q.** For CN(C)[C@@H]1C(=O)C(C(N)=O)=C(O)[C@@]2(O)C(=O)C3=C(O)c4c(O)ccc(Cl)c4[C@@H](O)[C@H]3C[C@@H]12 [Demeclocycline HCl], which “z-score of subpopulation abundance” value is on record?
**A.** 0.03

**Q.** With Nc1ccc(S(=O)(=O)Nc2ncccn2)cc1 [Sodium sulfadiazine] as the compound, how does the “z-score of subpopulation abundance” value read?
**A.** 0.32

**Q.** How did the “z-score of subpopulation abundance” value turn out when CNCC[C@@H](Oc1ccccc1C)c1ccccc1 [Atomoxetine HCl] was run?
**A.** 0.03

**Q.** O=C1CN(/N=C/c2ccc([N+](=O)[O-])o2)C(=O)N1 [Nitrofurantoin] was tested. Which “z-score of subpopulation abundance” value did it give?
**A.** -0.25

**Q.** CCc1c2c(nc3ccc(OC(=O)N4CCC(N5CCCCC5)CC4)cc13)-c1cc3c(c(=O)n1C2)COC(=O)[C@]3(O)CC [Irinotecan HCl Trihydrate] was tested. Which “z-score of subpopulation abundance” value did it give?
**A.** -0.91

**Q.** For CCCCCCCCc1ccc(CCC(N)(CO)CO)cc1 [Fingolimod], which “z-score of subpopulation abundance” value is on record?
**A.** -1.09

**Q.** With CCCCCOc1ccc(-c2ccc(-c3ccc(C(=O)N[C@H]4C[C@@H](O)[C@@H](O)NC(=O)[C@@H]5[C@@H](O)[C@@H](C)CN5C(=O)[C@H]([C@@H](C)O)NC(=O)[C@H]([C@H](O)[C@@H](O)c5ccc(O)cc5)NC(=O)[C@@H]5C[C@@H](O)CN5C(=O)[C@H]([C@@H](C)O)NC4=O)cc3)cc2)cc1 as the compound, how does the “z-score of subpopulation abundance” value read?
**A.** 0.13

**Q.** How did the “z-score of subpopulation abundance” value turn out when NC(=O)N1c2ccccc2C=Cc2ccccc21 [Carbamazepine] was run?
**A.** 0.01

**Q.** C[C@@H](O)[C@H]1C(=O)N2C(C(=O)O)=C([C@H]3CCCO3)S[C@H]12 [Faropenem Sodium] was tested. Which “z-score of subpopulation abundance” value did it give?
**A.** 1.08

**Q.** With CCn1cc(C(=O)O)c(=O)c2cc(F)c(N3CCN(C)CC3)cc21 [Pefloxacin Mesylate Dihydrate] as the compound, how does the “z-score of subpopulation abundance” value read?
**A.** 0.5

**Q.** For CC1(C)S[C@@H]2[C@H](NC(=O)[C@H](N)c3ccc(O)cc3)C(=O)N2[C@H]1C(=O)O [Amoxicillin], which “z-score of subpopulation abundance” value is on record?
**A.** 0.14

**Q.** C=C[C@H]1CN2CC[C@H]1C[C@H]2[C@H](O)c1ccnc2ccc(OC)cc12 [Quinine HCl Dihydrate] was tested. Which “z-score of subpopulation abundance” value did it give?
**A.** 0.16

**Q.** For CN(C)CCC=C1c2ccccc2C(C)(C)c2ccccc21 [Melitracen hydrochloride], which “z-score of subpopulation abundance” value is on record?
**A.** -0.05

**Q.** How did the “z-score of subpopulation abundance” value turn out when COC(=O)Nc1nc2cc(Sc3ccccc3)ccc2[nH]1 [Fenbendazole] was run?
**A.** -0.17

**Q.** CCS(=O)(=O)CCn1c([N+](=O)[O-])cnc1C [Tinidazole] was tested. Which “z-score of subpopulation abundance” value did it give?
**A.** 0.56

**Q.** With COc1ccc(C(Cl)=C(c2ccc(OC)cc2)c2ccc(OC)cc2)cc1 [Chlorotrianisene] as the compound, how does the “z-score of subpopulation abundance” value read?
**A.** 0.17

**Q.** For N[C@@H]1CCCCN(c2c(F)cc3c(=O)c(C(=O)O)cn(C4CC4)c3c2Cl)C1 [Besifloxacin HCl], which “z-score of subpopulation abundance” value is on record?
**A.** 0.87

**Q.** How did the “z-score of subpopulation abundance” value turn out when OC1(c2ccc(Cl)c(C(F)(F)F)c2)CCN(CCCC(c2ccc(F)cc2)c2ccc(F)cc2)CC1 [Penfluridol] was run?
**A.** -0.01

**Q.** With COc1ccc2c(c1)c(CC(=O)OCC(=O)O)c(C)n2C(=O)c1ccc(Cl)cc1 [Acemetacin] as the compound, how does the “z-score of subpopulation abundance” value read?
**A.** -0.02

**Q.** CCN1CCCC1CNC(=O)c1cc(S(=O)(=O)CC)c(N)cc1OC (stereo not given) [Amisulpride] was tested. Which “z-score of subpopulation abundance” value did it give?
**A.** 0.31

**Q.** For Clc1ccc(C(Cn2ccnc2)OCc2ccsc2Cl)c(Cl)c1 (stereo not given) [Tioconazole], which “z-score of subpopulation abundance” value is on record?
**A.** 1.22

**Q.** How did the “z-score of subpopulation abundance” value turn out when C#C[C@]1(OC(C)=O)CC[C@H]2[C@@H]3CCC4=C[C@@H](OC(C)=O)CC[C@@H]4[C@H]3CC[C@@]21C [Ethynodiol diacetate] was run?
**A.** -1.03

**Q.** For O=c1c(-c2ccc(O)cc2)coc2c([C@@H]3O[C@H](CO)[C@@H](O)[C@H](O)[C@H]3O)c(O)ccc12 [Puerarin], which “z-score of subpopulation abundance” value is on record?
**A.** 0.36

**Q.** CC(C)NC(=N)NC(=N)Nc1ccc(Cl)cc1 [Proguanil] was tested. Which “z-score of subpopulation abundance” value did it give?
**A.** 1.07

**Q.** How did the “z-score of subpopulation abundance” value turn out when CN1CCN(CC(=O)N2c3ccccc3C(=O)Nc3cccnc32)CC1 [Pirenzepine dihydrochloride] was run?
**A.** -0.46

**Q.** With C#CCC(Cc1cnc2nc(N)nc(N)c2n1)c1ccc(C(=O)N[C@@H](CCC(=O)O)C(=O)O)cc1 (stereo not given in full) [Pralatrexate] as the compound, how does the “z-score of subpopulation abundance” value read?
**A.** -4.47

**Q.** Which “z-score of subpopulation abundance” value does the source give for Cc1c(C(N)=O)cc([N+](=O)[O-])cc1[N+](=O)[O-] [Dinitolmide] here?
**A.** 0.48

**Q.** Which “z-score of subpopulation abundance” value does the source give for Cc1c(OCC(F)(F)F)ccnc1C[S@@+]([O-])c1nc2ccccc2[nH]1 [Dexlansoprazole] here?
**A.** -0.65

**Q.** How did the “z-score of subpopulation abundance” value turn out when O=S1(=O)CCN(CN2CCS(=O)(=O)NC2)CN1 [Taurolidine] was run?
**A.** 0.64

**Q.** Which “z-score of subpopulation abundance” value does the source give for CS(=O)(=O)c1ccc(C2=C(c3ccccc3)C(=O)OC2)cc1 [Rofecoxib] here?
**A.** -0.52

**Q.** CCCNC(C)C(=O)Nc1ccccc1C (stereo not given) [Prilocaine hydrochloride] was tested. Which “z-score of subpopulation abundance” value did it give?
**A.** 0.86

**Q.** For COc1ccc(CNc2nc(N3CCC[C@H]3CO)ncc2C(=O)NCc2ncccn2)cc1Cl [Avanafil], which “z-score of subpopulation abundance” value is on record?
**A.** 0.68

**Q.** How did the “z-score of subpopulation abundance” value turn out when Nc1nc(N)c2nc(-c3ccccc3)c(N)nc2n1 [Triamterene] was run?
**A.** -8.02
